# Screening data (PubChem)
# Only some compounds are listed: those with a hit (about 12% of all), similar ones and a draw of the others.
# BAZ2B block: blocks human BAZ2B. AlphaScreen BAZ2B-H3K14Ac peptide displacement. 360,000 tested, 4.4% active. Potency, µM (top dose mostly 114 µM), usual class: inhibitors. AID 504333; note: nearly all actives have a fitted effect of over 60% in size
#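 In this displacement format the biotinylated H3(5-23) peptide acetylated at Lys14 serves as ligand at 50 nM, with BAZ2B at 50 nM in PBS pH 7.4 containing 0.01% Tween-20. Donor and acceptor beads are 10 ug/mL final.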
# G9a inh: G9a (human) methyltransferase inhibition; Q96KQ7; G9a H3K9 monomethylation, AlphaScreen, 2 h; Potency, µM (titrated, usually from 102 µM), hits mostly inhibitors; 350,000 tested, 8.8% active; AID 504332; note: nearly all actives have a fitted effect of over 75% in size
#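 G9a (20 nM) was preincubated 15 min with compound, then reacted 2 h at room temperature with 500 nM biotin-H3K9 peptide and 20 µM SAM. Monomethyl-H3K9 detected by AlphaScreen using anti-H3K9me1 antibody.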
# HP1b binding inh: inhibitors of HP1-beta chromodomain binding to methylated histone tails; AlphaScreen HP1-beta / biotin-H3K9me3 peptide binding; Potency, µM (top dose mostly 114 µM), hits mostly inhibitors; 390,000 tested, 0.56% active; AID 540317; note: nearly all actives have a fitted effect of over 70% in size
#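 Compound inhibition of the preformed complex between 50 nM HP1-beta and 50 nM biotinylated H3K9me3 peptide was read by AlphaScreen. Buffer was PBS pH 7.4 with 0.01% Tween-20. Incubations ran 30 min at room temperature, with 10 ug/mL donor/acceptor beads.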
# PI5P4K alpha inh: blocks human PI5P4K alpha kinase activity; P48426; PI5P4Kalpha enzyme, ADP-Glo luminescence, 60 min; hits give low values; max response, %; 330,000 tested, 1.2% active; active = max response of -50% or lower; inconclusive = between -30% and -50%; inactive = -30% or higher; note: value at the top dose of about 77 µM
#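 Enzyme plus substrate dispensed, test compounds pinned in, then ATP (5 microM final) added. After 60 min at RT, ADP-Glo reagent 1 for 45 min and reagent 2 for 30 min preceded luminescence imaging.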
# JMJD2A Tudor inh: blocks the human JMJD2A Tudor domain; AlphaScreen JMJD2A-Tudor / H3K4me3 peptide binding; Potency, µM (highest dose often 114 µM), usual class: inhibitors; 390,000 tested, 4.4% active; AID 504339; note: nearly all actives have a fitted effect of over 50% in size
# PLK1 PBD inh: blocks phosphopeptide binding to human PLK1 polo-box domain; 360,000 tested, 2.8% active; P53350; Potency, µM, most hits filed as inhibitors; Plk1 PBD binding of FITC phosphopeptide, fluorescence polarization; note: series mostly up to about 57 µM; nearly all actives have a fitted effect of over 65% in size
# Target sequence (P53350 whole entry, looked up, the tested form may be a part): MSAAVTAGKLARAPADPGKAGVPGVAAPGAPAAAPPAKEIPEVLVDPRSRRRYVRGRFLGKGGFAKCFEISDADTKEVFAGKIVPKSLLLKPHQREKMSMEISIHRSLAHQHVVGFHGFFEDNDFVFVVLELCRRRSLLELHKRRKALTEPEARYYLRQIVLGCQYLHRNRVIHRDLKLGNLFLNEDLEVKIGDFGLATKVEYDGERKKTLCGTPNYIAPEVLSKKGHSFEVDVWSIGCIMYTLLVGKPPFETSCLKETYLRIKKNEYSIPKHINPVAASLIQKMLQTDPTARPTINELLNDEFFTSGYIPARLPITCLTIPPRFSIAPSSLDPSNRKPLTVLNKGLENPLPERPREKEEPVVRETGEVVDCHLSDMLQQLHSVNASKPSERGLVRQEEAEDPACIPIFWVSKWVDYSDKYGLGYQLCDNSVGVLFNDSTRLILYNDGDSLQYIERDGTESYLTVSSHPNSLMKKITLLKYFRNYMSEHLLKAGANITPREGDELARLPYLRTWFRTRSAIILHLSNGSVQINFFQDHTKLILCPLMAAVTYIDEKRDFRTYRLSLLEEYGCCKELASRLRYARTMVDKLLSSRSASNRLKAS
# Numbers stand for hits; n = inactive; u = inconclusive; x = no result given; [ ] = dose if it differs, or a comment. Unless noted, calls come from the whole dose curve; as a rule, active = well fitted curve in the direction sought with a large enough effect; inconclusive = small, poorly fitted or top-dose-only effect, or another doubt; inactive = no such curve, though single readings can be large; an effect the other way counts as inactive or inconclusive.
SMILES,BAZ2B block,G9a inh,HP1b binding inh,PI5P4K alpha inh,JMJD2A Tudor inh,PLK1 PBD inh
COCCCN1C(=O)C(=O)/C(=C(/O)c2ccc(C)cc2)C1/C=C/c1ccccc1 (stereo unspecified),n,44.7µM,n,n,n,n
O=c1ccc(S(=O)(=O)N2CCCC2)cn1Cc1ccc(F)cc1,n,3.55µM,n,n,n,n
CCn1nnnc1SCC(=O)c1ccc2c(c1)OCCO2,n,n,n,n,n,n
C[C@H](CO)N1C[C@H](C)[C@H](CN(C)C(=O)Nc2ccc(C(F)(F)F)cc2)OCc2cnnn2CCCC1=O,x,x,x,n,x,n
Cc1ccccc1NC(=O)CN1C(=O)S/C(=C\c2ccc(-c3cccc(C(=O)O)c3C)o2)C1=O,n,20µM,n,n,n[11.4 µM],u
Cc1c(C(=O)N/N=C/c2ccncc2)no[n+]1[O-],n,n,n,n,n,n
NS(=O)(=O)c1ccc(CCNC(=O)C2CCCN2S(=O)(=O)c2cccc3nsnc23)cc1 (stereo unspecified),n,79µM,n,n,n,n
Cc1ccc(S(=O)(=O)N2C[C@@H]3CCCC[C@@H]3[C@@H](C)[C@H]2c2cn(Cc3ccccc3)c3ncccc23)cc1,x,x,n,n,n,n
O=C(NC(=S)Nc1ccc2c(c1)OCCO2)c1ccccc1F,n,32µM,n,n,n,n
Cc1ccc2c(c1)c1c(n2CC(O)Cn2nc(C)c(Br)c2C)CCCC1 (stereo unspecified),u,n[12.7 µM],n,n,u,n
Cc1ccc2c(c1)[C@@H]1CN(C)CC[C@@H]1N2S(=O)(=O)c1ccc([N+](=O)[O-])cc1,u,u,n,x,u,n
CC1CCN(C(=O)COC(=O)c2ccc3c(c2)C(=O)N(Cc2ccco2)C3=O)CC1,n,56µM,n,n,n,n
CCc1ccc(Nc2n[n+](-c3ccccc3)c(-c3cccc(C)c3)s2)cc1,35.5µM,n[2.33 µM],n,n,79.4µM,n
Cc1ccccc1CNC(=O)Cn1ccc2cc(S(=O)(=O)N3CCCCC3)ccc21,n,n,n,x,n,x
O=C(Nc1nnc(CCc2ccccc2)s1)c1ccccc1F,n,x,n,n,n,n
CC1=NN(c2ccccc2)C(=O)/C1=C/N(C)C,u,x,n,n,n,n
CCc1nn2cc(C(=O)c3ccccc3O)cnc2c1-c1ccc(F)cc1,u,u,n,n,u,n
COc1ccc(/C(=C/Nc2cccc(Br)c2)C(C)=O)cc1OC,u,u,u,n,n[11.4 µM],27µM
CC1=NN(c2ccccc2)C(=O)/C1=C\C=C\c1ccccc1,4µM,2.2µM,10µM,n,10µM,n
COc1ccc(Nc2nnc(SCC(=O)Nc3ccc4[nH]c(=O)[nH]c4c3)s2)cc1,n,16µM,n,n,n,n
N/C(=N\NC(=O)c1ccccc1)c1cc2ccccc2oc1=O,n,n,n,n,u,21µM
CC1CCCCC1NCC(=O)NCc1ccc(F)cc1 (stereo unspecified),50.1µM,10µM,u,n,1.26µM,n
COC(=O)[C@]1(C)N[C@H](CN(C)S(=O)(=O)c2ccc(C)cc2)[C@@H]2C(=O)N(C)C(=O)[C@@H]21,x,x,n,n,79µM,n
Cc1noc(C)c1NC(=O)N(C)C[C@H]1Oc2ccc(NC(=O)Nc3ccccc3)cc2C(=O)N([C@H](C)CO)C[C@@H]1C,x,x,n,n,n,n
O=C(N=C1SC2CS(=O)(=O)CC2N1CCc1ccccc1)C1CCCCC1 (stereo unspecified),n,n,n,n,n,n
SMILES,BAZ2B block,G9a inh,HP1b binding inh,PI5P4K alpha inh,JMJD2A Tudor inh,PLK1 PBD inh
CN1CCN(NC(=O)c2cc(-c3cccc(Cl)c3)nc3ccccc23)CC1,n,u,n,n,n,n
CC(C)C[C@@H](C(=O)NCc1ccco1)N1C(=O)N2CCc3c([nH]c4ccccc34)[C@@]2(C)C1=O,u,u,n,n,u,n
COc1ccc(NC(=O)Nc2cccc3[nH]c([C@@H]4O[C@H](CO)[C@@H](O)[C@H](O)[C@H]4O)nc23)cc1OC1CCCC1,x,x,x,n,x,n
CCC(C)C(NC(N)=O)C(=O)Nc1ccc(C)c(Cl)c1 (stereo unspecified),n,8.9µM,n,n,n,n
COC(=O)CN(C(=S)Nc1ccc(F)cc1)C1CC(=O)N(c2ccc(OC)cc2)C1=O (stereo unspecified),n,40µM,n,x,n,n
O=C(COc1cccnc1[N+](=O)[O-])c1ccc(Cl)s1,39.8µM,x,u,-85.9,39.8µM,15µM
COC(=O)c1c(NC(=O)Cn2cnc([N+](=O)[O-])n2)sc2c1CCC(C)C2 (stereo unspecified),n,8.91µM,u,n,u,18.9µM
Cc1ccc(-n2ncc(C#N)c2N)cc1,n,n,n,n,n,n
O=C1c2ccccc2C(=O)N1c1ccccn1,x,x,n,x,n,x
Cc1ccc(C)c(N2CCN(C(=O)CN3CCSc4ccc(S(=O)(=O)N(C)C)cc43)CC2)c1,n,n,n,x,n,x
CN(C(=O)CC1C(=O)NCCN1Cc1cccc(F)c1F)C1CCOCC1 (stereo unspecified),n,u,n,n,n,n
Cc1nc2cccnc2n1C1CCN(S(=O)(=O)N(C)C)CC1,n,n,n,x,n,x
COc1cc(NC(=O)c2ccc3nsnc3c2)cc(OC)c1OC,u,u,n,n,n,n
O=C(NNC(=S)NC(=O)c1ccccc1[N+](=O)[O-])c1ccccc1O,u,n,n,n,89.1µM,n
Cc1ccccc1CC(=O)NC1CCCc2ccccc21 (stereo unspecified),u,x,n,n,n,n
